According to paper PMC11024108:

Target: Malate dehydrogenase, mitochondrial (UniProt P40926)
Assay: cross-link between two proteins; cross-linking mass spectrometry

Sequence of Succinate dehydrogenase [ubiquinone] flavoprotein subunit, mitochondrial, P31040 (P31040 whole entry): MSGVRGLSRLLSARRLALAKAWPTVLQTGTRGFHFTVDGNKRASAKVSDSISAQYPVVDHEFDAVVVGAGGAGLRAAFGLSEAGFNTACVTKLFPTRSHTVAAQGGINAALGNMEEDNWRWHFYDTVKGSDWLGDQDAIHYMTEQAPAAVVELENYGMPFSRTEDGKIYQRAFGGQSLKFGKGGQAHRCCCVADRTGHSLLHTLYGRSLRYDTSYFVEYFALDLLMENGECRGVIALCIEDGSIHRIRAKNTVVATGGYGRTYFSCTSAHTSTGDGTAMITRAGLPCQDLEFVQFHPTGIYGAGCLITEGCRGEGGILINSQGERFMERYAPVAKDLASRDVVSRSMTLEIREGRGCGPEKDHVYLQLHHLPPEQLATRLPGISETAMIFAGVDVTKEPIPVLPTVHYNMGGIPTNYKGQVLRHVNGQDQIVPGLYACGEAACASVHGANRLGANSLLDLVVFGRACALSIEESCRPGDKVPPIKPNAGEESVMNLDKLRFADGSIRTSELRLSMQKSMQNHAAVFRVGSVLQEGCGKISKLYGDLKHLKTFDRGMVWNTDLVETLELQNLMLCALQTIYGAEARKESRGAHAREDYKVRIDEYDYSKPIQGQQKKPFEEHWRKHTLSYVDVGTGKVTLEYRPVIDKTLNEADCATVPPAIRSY
Sequence of Peptidyl-prolyl cis-trans isomerase F, mitochondrial, P30405 (P30405 whole entry): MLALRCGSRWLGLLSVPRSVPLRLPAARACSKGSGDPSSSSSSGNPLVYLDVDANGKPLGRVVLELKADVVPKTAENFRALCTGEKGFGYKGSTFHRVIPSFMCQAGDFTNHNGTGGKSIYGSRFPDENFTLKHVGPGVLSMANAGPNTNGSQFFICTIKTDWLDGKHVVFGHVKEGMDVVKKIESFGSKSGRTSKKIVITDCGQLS

Listed as a hit, yes:
Succinate dehydrogenase [ubiquinone] flavoprotein subunit, mitochondrial, P31040
Aldehyde dehydrogenase family 1 member B1, mitochondrial, P30837
Dihydrolipoyl dehydrogenase, mitochondrial, P09622
Aldehyde dehydrogenase, mitochondrial, P05091
Peptidyl-prolyl cis-trans isomerase F, mitochondrial, P30405
Glutathione reductase, mitochondrial, P00390
